In experiment [1] the test system is Plasmodium falciparum Sir2 (PF13_0152, Sir2A). The experiment in a line: pfSir2 binders on small-molecule microarrays, primary screen, biochemical, small-molecule microarray, 635 nm fluorescence (AID 1098).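 Note: score merges spot fluorescence intensity with its signal-to-noise ratio.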 The following applies: small-molecule microarray binding, fluorescence 635 nm; higher = more signal.
A short description of experiment [2]: small-molecule microarray binders of probe aDKK1, primary screen, biochemical, biotinylated probe, 635/667 nm fluorescence (AID 1099).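 Note: score merges 667nm spot fluorescence with signal to noise across triplicate slides; reference of the scale not given here.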 The following applies: higher = more signal.
The nature of experiment [3]: small-molecule microarray binders of probe aCHRDL2, primary screen, biochemical, biotinylated probe, 635/667 nm fluorescence (AID 1100). The following applies: higher = more signal.
Experiment [4] in a line: splicing luciferase reporter signal modulators, primary screen, spliceosome inhibition project, cell-based, HEK293, splice +/- reporter (AID 1101).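 Note: HEK293 cells carrying a splicing-competent luciferase reporter gene; test concentration not given here.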 Conditions: luminescence, 24 h, higher = more signal, called active from +8 up or from −8 down.
Experiment [5] deals with Fibroblast growth factor 10 (Homo sapiens) (UniProt O15520). Kind of experiment: FGF10 binders on small-molecule microarrays, primary screen, biochemical, small-molecule microarray, 635 nm fluorescence (AID 1102). The following applies: FGF10 binding, fluorescence 635 nm, higher = more signal.
Sequence of Fibroblast growth factor 10 (Homo sapiens) (O15520 whole entry, looked up): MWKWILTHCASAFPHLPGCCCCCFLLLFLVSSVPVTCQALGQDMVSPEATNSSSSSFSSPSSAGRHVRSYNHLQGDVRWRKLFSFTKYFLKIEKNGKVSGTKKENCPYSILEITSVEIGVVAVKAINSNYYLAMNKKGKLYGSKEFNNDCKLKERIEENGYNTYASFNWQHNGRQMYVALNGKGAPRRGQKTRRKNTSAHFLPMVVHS
Experiment [6] relates to glycogen synthase kinase-3 (GSK3A per assay name; protocol says GSK3B). Kind of experiment: GSK3 binders on small-molecule microarrays, primary screen, biochemical, small-molecule microarray, 635 nm fluorescence, GSK3A (AID 1103). Note: the record names both GSK3A and GSK3B. Conditions: small-molecule microarray binding, fluorescence 635 nm; higher = more signal.
Experiment [7] deals with Epidermal growth factor receptor (Homo sapiens) (UniProt P00533). Kind of experiment: EGFR binders on small-molecule microarrays, primary screen, biochemical, small-molecule microarray, 635 nm fluorescence (AID 1104).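 Note: score merges 667 nm emission intensity with spot signal to noise over triplicate slides.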 Conditions: EGFR binding, higher = more signal.
Sequence of Epidermal growth factor receptor (Homo sapiens) (P00533 whole entry, looked up): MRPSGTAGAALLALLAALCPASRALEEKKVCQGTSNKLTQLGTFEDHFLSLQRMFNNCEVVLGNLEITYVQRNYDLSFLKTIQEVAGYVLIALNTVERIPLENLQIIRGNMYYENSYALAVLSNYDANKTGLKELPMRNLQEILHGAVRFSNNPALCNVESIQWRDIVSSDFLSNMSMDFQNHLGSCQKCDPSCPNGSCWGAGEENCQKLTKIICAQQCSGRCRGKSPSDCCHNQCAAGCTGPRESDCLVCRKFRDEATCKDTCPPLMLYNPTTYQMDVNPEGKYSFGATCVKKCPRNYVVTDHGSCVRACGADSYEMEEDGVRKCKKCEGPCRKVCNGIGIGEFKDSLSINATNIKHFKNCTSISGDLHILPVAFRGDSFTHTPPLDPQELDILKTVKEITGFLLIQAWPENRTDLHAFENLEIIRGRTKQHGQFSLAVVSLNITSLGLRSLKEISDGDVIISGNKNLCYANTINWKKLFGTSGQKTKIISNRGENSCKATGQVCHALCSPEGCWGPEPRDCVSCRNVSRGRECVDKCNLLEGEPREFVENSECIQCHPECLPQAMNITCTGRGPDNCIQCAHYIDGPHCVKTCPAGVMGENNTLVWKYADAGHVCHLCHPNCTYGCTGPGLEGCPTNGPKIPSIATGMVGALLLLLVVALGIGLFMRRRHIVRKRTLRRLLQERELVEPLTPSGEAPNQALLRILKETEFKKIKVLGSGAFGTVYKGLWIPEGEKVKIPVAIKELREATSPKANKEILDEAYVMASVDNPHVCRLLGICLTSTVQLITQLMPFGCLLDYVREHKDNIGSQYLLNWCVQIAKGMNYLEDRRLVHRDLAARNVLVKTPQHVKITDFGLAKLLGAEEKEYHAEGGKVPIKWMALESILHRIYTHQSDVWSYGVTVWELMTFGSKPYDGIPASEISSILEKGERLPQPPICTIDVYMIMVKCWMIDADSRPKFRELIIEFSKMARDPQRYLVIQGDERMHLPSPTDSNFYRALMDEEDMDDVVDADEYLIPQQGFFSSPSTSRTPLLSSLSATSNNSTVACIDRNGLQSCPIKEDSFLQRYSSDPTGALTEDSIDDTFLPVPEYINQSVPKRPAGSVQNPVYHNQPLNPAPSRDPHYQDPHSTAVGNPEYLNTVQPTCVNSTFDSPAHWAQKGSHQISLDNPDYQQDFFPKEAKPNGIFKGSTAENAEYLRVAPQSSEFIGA
Experiment [8] concerns the target Follistatin-related protein 3 (Homo sapiens) (UniProt O95633). Kind of experiment: FSTL3 binders on small-molecule microarrays, primary screen, biochemical, small-molecule microarray, 635 nm fluorescence (AID 1105).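 Note: score merges emission near 667 nm and signal to noise per printed spot across three slides.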 Conditions: FSTL3 binding, higher = more signal.
Experiment [9] concerns the target Dickkopf-related protein 1 (Homo sapiens) (UniProt O94907). Kind of experiment: DKK1 binders on small-molecule microarrays, primary screen, biochemical, small-molecule microarray, 635 nm fluorescence scan (AID 1106).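 Note: score merges emission near 667 nm with signal to noise over three replicate slides.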 The following applies: DKK1 binding, higher = more signal.
The test system of experiment [10] is Inhibin beta A chain (activin A). The experiment in a line: INHBA (activin A) binders on microarrays, primary screen, biochemical, small-molecule microarray, 635 nm fluorescence scan (AID 1107).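 Note: mouse activin A protein probed at 4.33 µg/mL on printed slides; score merges bound-protein fluorescence near 667 nm with spot signal-to-noise.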 Conditions: small-molecule microarray binding, higher = more signal.

Active and inactive are the calls of the source.

Sequence of Follistatin-related protein 3 (Homo sapiens) (O95633 whole entry, looked up): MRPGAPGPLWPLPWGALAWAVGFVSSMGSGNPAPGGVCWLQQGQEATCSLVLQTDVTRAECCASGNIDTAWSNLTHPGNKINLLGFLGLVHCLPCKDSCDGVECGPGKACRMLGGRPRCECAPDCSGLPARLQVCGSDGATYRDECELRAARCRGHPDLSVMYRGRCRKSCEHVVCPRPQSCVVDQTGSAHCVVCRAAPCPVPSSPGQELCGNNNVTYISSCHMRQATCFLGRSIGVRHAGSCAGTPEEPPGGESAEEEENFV
Sequence of Dickkopf-related protein 1 (Homo sapiens) (O94907 whole entry, looked up): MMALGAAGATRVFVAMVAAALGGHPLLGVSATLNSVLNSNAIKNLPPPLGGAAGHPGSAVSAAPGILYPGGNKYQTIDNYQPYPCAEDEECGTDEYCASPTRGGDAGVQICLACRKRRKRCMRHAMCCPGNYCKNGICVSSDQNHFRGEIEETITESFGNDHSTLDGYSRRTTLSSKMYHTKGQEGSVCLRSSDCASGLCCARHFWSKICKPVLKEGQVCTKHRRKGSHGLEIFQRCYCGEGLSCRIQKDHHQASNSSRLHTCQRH

Consider `CCCN1C(=O)[C@]2(CCS(=O)(=O)c3ccccc3)N=C(c3ccc(OCCCO)cc3)O[C@@H]2c2ccccc21`, for which the composite z-score in experiment [1] worked out at 1.19; in experiment [2], 0.0947; in experiment [3], 0.766; in experiment [5], 0.533; in [6], 1.32; in experiment [7] it was 0.0338. In addition, the composite z-score in experiment [8] turned out to be 1.05; in [9], 0.125; in experiment [10] it was 0.916. Also, the z-score in experiment [4] is -0.707 (inactive).
For the compound `CN(C)C(=O)[C@@]1(Cc2ccccc2)N=C(c2ccc(OCCCO)cc2)O[C@H]1c1ccccc1N=[N+]=[N-]`, the composite z-score in experiment [1] was determined as 1.36; in experiment [2], 0.898; in experiment [3], 0.914; in experiment [5] it was 1.36; in [6], 1.26; in [7] it was 0.189. The composite z-score in [8] was 0.843; in [9] it was -0.237; in [10] it was 0.994. Moreover, in [4], the z-score was -1.26 (inactive).
Turning to `COCCCNC(=O)[C@@]1(Cc2ccccc2)N=C(c2ccc(OCCCO)cc2)O[C@H]1c1ccccc1`, the composite z-score in [1] is 1.19; in experiment [2], 1.22; in experiment [3], 1.28; in experiment [5], 0.849; in [6], 1.02; in experiment [7], -0.804. Moreover, the results for the composite z-score in experiment [8], in experiment [9] and in experiment [10] were -0.569, -0.728 and 1.01, respectively. The z-score in experiment [4] is 0.272 (inactive).
Turning to `CCCC=C(CCC)[C@@H](NS(=O)(=O)c1cccs1)c1ccc(C(=O)OC)cc1`, the composite z-score in experiment [1] was 0.565; in [2] it was 0.922; in experiment [3], 1.18; in [5], 0.77; in experiment [6] it was 1.19; in experiment [7], -0.122. Further, the composite z-score is 0.622 in experiment [8], -0.569 in [9] and -0.0034 in [10]. Further, the z-score in experiment [4] was 3.75 (inactive).
`CC(C)c1ccc(NN2C(C(O)c3cc(C(F)(F)F)cc(C(F)(F)F)c3)C=CC3C(=O)N(c4ccccc4)C(=O)C32)cc1` (stereo not given): the composite z-score in experiment [1] is 0.91; in experiment [2], 0.74; in experiment [3], 0.8; in experiment [5], -0.329; in [6] it was 0.543; in experiment [7] it was -0.911. Further, the composite z-score in experiment [8] was -0.486; in experiment [9] it was -0.551; in [10], 0.655. For the same compound, the z-score in experiment [4] is -0.753 (inactive).
`COc1ccc(C#Cc2ccc3c(c2)[C@]2(C(=O)N3)[C@H](c3ccccc3OCCO)N3[C@H](c4ccccc4)[C@H](c4ccccc4)OC(=O)[C@H]3[C@@H]2C(=O)O)cc1`: the composite z-score in experiment [1] came to 1.26; in [2], 0.734; in experiment [3], 0.142; in experiment [5], 1.4; in experiment [6], 1.21; in [7] it was 0.319. The composite z-score in [8] was 0.98; in [9], 0.126; in [10] it was 0.54. For the same compound, in experiment [4], the z-score is -2.14 (inactive).
With `O=C(O)[C@@]1(CCS(=O)(=O)c2ccccc2)COC(c2ccc(OCCCO)cc2)=N1`, the composite z-score in experiment [1] is 0.6; in experiment [2], 0.458; in experiment [3] it was 1.05; in [5], 0.0185; in experiment [6], -0.62; in [7] it was -0.939. Moreover, the figures for the composite z-score in [8], in [9] and in [10] were -0.928, -1.17 and 1.19, respectively. Moreover, in [4], the z-score is 0.733 (inactive).
In the case of `C=CCOC(=O)[C@H]1[C@@H]2C(=O)O[C@@H](c3ccccc3)[C@@H](c3ccccc3)N2[C@@H](c2ccc(OCCOC(=O)[C@H]3C[C@H]4C(=O)N[C@@H](CC(C)C)C(=O)N4[C@H]3c3ccc(O)cc3)cc2)[C@]12C(=O)Nc1ccc(I)cc12`, the composite z-score in [1] was 1.5; in experiment [2], -0.271; in [3], -0.3; in experiment [5], 1.4; in experiment [6], 1.3; in experiment [7], 0.748. Also, the values for the composite z-score in experiment [8], in experiment [9] and in experiment [10] were 1.15, 1.23 and 0.12, respectively. In experiment [4], the z-score is -0.281 (inactive).
As to `COC(=O)[C@@]1(Cc2ccc(OC)cc2)[C@H]2c3cc(C(=O)N4CCCC4)n(Cc4ccc(OC)c(OC)c4)c3C[C@H]2CN1C(=O)c1ccccc1`, the composite z-score in experiment [1] is 1.04; in experiment [2] it was 1.56; in experiment [3], 0.9; in experiment [5] it was 0.784; in experiment [6] it was 1.17; in [7] it was 1.34. The composite z-score in experiment [8] turned out to be 1.42; in experiment [9] it was 0.56; in experiment [10] it was 1.01. Besides, in experiment [4], the z-score is -1.81 (inactive).
Take `COc1ccc(C(=O)Nc2ccc(CN3C(=O)[C@@]4(O[C@@H](CCO)[C@H]([Si](C)(C)c5ccc(OC)cc5)[C@H]4C)c4ccccc43)cc2)cc1`: the composite z-score is 1.32 in experiment [1]; 0.381 in experiment [2]; 0.47 in experiment [3]; 0.793 in experiment [5]; 1.1 in [6]; 0.65 in experiment [7]. Also, the composite z-score in experiment [8] turned out to be 1.45; in [9], 1.04; in experiment [10], 1.39. For the same compound, the z-score in [4] was -3.19 (inactive).
Consider `CCCC=C(CCC)[C@@H](NC(=O)Oc1ccc(F)cc1)c1ccc(C(=O)OC)cc1`, for which the composite z-score in [1] was 0.217; in experiment [2], 0.346; in [3], 0.893; in [5] it was 0.441; in [6], -0.102; in experiment [7] it was 0.267. In addition, the values for the composite z-score in experiment [8], in [9] and in experiment [10] were 0.495, -0.284 and 0.602, respectively. For the same compound, the z-score in [4] was -1.86 (inactive).
For `C#CCN(Cc1ccccc1Br)C(/C=C/c1ccccc1)CO` (stereo not given), the composite z-score was -0.877 in experiment [1]; -0.23 in experiment [2]; 0.326 in [3]; 0.168 in experiment [5]; -0.398 in [6]; -0.153 in experiment [7]. In addition, the composite z-score in experiment [8] is -0.649; in experiment [9], -0.0455; in experiment [10] it was 0.904. Further, the z-score in experiment [4] is -1.03 (inactive).
As for `O=C1C[C@]2(c3ccc([N+](=O)[O-])cc3)C(=O)N(CCN3CCOCC3)c3cc(CO)ccc3[C@H]2N1C1CCCCC1`, the composite z-score in [1] was 0.781; in experiment [2], 0.42; in [3], 0.828; in [5] it was -0.142; in [6] it was -0.587; in [7], -0.517. In addition, the composite z-score in [8] is -0.875; in experiment [9], -0.877; in experiment [10] it was 0.342. In experiment [4], the z-score is -1.05 (inactive).
Consider `CCOC(=O)C1=CCC(c2ccc(C)cc2)N(S(=O)(=O)c2ccc(C)cc2)C1` (stereo not given), for which the composite z-score in experiment [1] is 0.751; in experiment [2], 0.524; in [3], 0.845; in experiment [5], 0.129; in experiment [6], 0.301; in experiment [7], -0.136. The results for the composite z-score in [8], in [9] and in experiment [10] were 0.058, 0.0296 and 1.42, respectively. Further, the z-score in experiment [4] is -0.688 (inactive).
Regarding `CC(C)N1C(=O)c2ccccc2[C@](C)(C(=O)NCc2ccccc2)[C@@H]1c1ccc(CO)cc1`, the composite z-score in [1] is 0.758; in experiment [2] it was 0.234; in [3], 0.849; in [5] it was -0.44; in experiment [6], -0.329; in [7], -0.587. The composite z-score in experiment [8] was -0.615; in experiment [9] it was -1.16; in [10], 0.288. The z-score in experiment [4] is 0.0799 (inactive).

Values taken from PubChem BioAssay.
